The record followed here is PubChem BioAssay (NCATS).

Inconclusive results are not listed. Active and inactive are the calls of the source. The call rests on the fitted dose curve; in most records, active means well fitted curve in the direction sought with a large enough effect; inconclusive means small, poorly fitted or top-dose-only effect, or another doubt; inactive means no such curve, though single readings can be large; an effect the other way counts as inactive or inconclusive.

One assay has as its system MCC-13. Nature of the assay: qHTS assay to identify novel small-molecules to repurpose for Merkel cell carcinoma treatment (AID 1296009). Further: nearly all actives have a fitted effect of over 60% in size. Conditions: MCC and control cell lines, CellTiter-Glo viability, 72 h; series mostly up to 46 µM. The gist of the method:
(§1)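 Cell viability, measured as CellTiter-Glo luminescence, was normalized between DMSO and no-cell wells. The cells had been exposed to 8- or 11-point compound dilutions for 72 hr at 37 degree celsius.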
Background: Quantitative high-throughput screening tests each substance at several concentrations.

A further assay deals with MKL-1. The assay is described as above. The conditions noted are these: MCC and control cell lines, CellTiter-Glo viability, 72 h; series mostly up to 46 µM. The gist of the method: as §1
The subject of a further assay is MKL-2. The assay is described as above. Conditions: MCC and control cell lines, CellTiter-Glo viability, 72 h; series mostly up to 46 µM. The essentials: as §1
The next assay concerns NIH3T3. Described as above. The conditions noted are these: MCC and control cell lines, CellTiter-Glo viability, 72 h; at 44.8 µM (top of the series) unless noted. The gist of the method: as §1
Another assay relates to UISO. The assay is described as above. The conditions noted are these: MCC and control cell lines, CellTiter-Glo viability, 72 h; series mostly up to 46 µM. The gist of the method: as §1
The test system of the next assay is WaGa. The description is as above. The conditions noted are these: MCC and control cell lines, CellTiter-Glo viability, 72 h; series mostly up to 46 µM. The gist of the method: as §1
A general note: Cellular ATP, detected with luciferase, serves as a proxy for viable cell number.

In the next assay the test system is C33A. Kind of assay: Primary qHTS to identify gynecologic anti-cancer compounds using libraries of approved drugs and bioactive compounds (AID 1345084). Further: nearly all actives have a fitted effect of over 55% in size. Further: potency means the concentration at half of the fitted maximal effect. Conditions: Gynecologic cancer cell panel viability, ATPlite luminescence, 48 h; series mostly up to 57.5 µM. The essentials: (§2)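 Cells, 1,000 per well, were allowed to settle for 16 h at 37 C before compound addition. Five concentrations were tested for 48 h, and viability was read by ATPlite luminescence after 15 min at room temperature.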

The subject of the next assay is CAOV3. Described as above. The conditions noted are these: Gynecologic cancer cell panel viability, ATPlite luminescence, 48 h; series mostly up to 57.5 µM. The essentials: as §2
The test system of a further assay is CASKI. The description is as above. The conditions noted are these: Gynecologic cancer cell panel viability, ATPlite luminescence, 48 h; series mostly up to 57.5 µM. The gist of the method: as §2
For another assay, the system named is Es-2. The assay is described as above. The conditions noted are these: Gynecologic cancer cell panel viability, ATPlite luminescence, 48 h; series mostly up to 57.5 µM. The gist of the method:
as §2

The next assay concerns HeLa. The description is as above. Conditions: Gynecologic cancer cell panel viability, ATPlite luminescence, 48 h; series mostly up to 57.5 µM. The essentials:
as §2

The test system of another assay is Hek293T. The assay is described as above. Conditions: Gynecologic cancer cell panel viability, ATPlite luminescence, 48 h, control line for the selectivity index; series mostly up to 57.5 µM. The gist of the method:
as §2

A further assay deals with JEG-3. The description is as above. Conditions: Gynecologic cancer cell panel viability, ATPlite luminescence, 48 h; series mostly up to 57.5 µM. The gist of the method: as §2
A further assay relates to OV90. Described as above. The conditions noted are these: Gynecologic cancer cell panel viability, ATPlite luminescence, 48 h; series mostly up to 57.5 µM. The gist of the method: as §2
The next assay concerns PA-1. The assay is described as above. The conditions noted are these: Gynecologic cancer cell panel viability, ATPlite luminescence, 48 h; series mostly up to 57.5 µM. The gist of the method: as §2
Another assay has as its system SKOV3. The description is as above. The conditions noted are these: Gynecologic cancer cell panel viability, ATPlite luminescence, 48 h; series mostly up to 57.5 µM. The essentials:
as §2

Another assay has as its system Tov-21-G. Described as above. Conditions: Gynecologic cancer cell panel viability, ATPlite luminescence, 48 h; series mostly up to 57.5 µM. The gist of the method: as §2
In a further assay the test system is Tov112D. The assay is described as above. Conditions: Gynecologic cancer cell panel viability, ATPlite luminescence, 48 h; series mostly up to 57.5 µM. The gist of the method: as §2
The next assay has as its system MCC-26. Nature of the assay: qHTS assay to identify novel small-molecules to repurpose for Merkel cell carcinoma treatment (AID 1296009). Further: nearly all actives have a fitted effect of over 60% in size. Conditions: MCC and control cell lines, CellTiter-Glo viability, 72 h; series mostly up to 46 µM. The gist of the method: as §1

For `CN1C(=O)CC(c2ccccc2)C1=O` (stereo not given), the outcome with MCC-13, in the assay with MKL-1, in the assay with MKL-2, in the assay on NIH3T3, in the assay with UISO and in the assay with WaGa was inactive. For the same compound, the compound was called inactive in the assay with C33A, with CAOV3, in the assay on CASKI, in the assay with Es-2, in the assay with HeLa and with Hek293T. In addition, the compound was called inactive with JEG-3, with PA-1, in the assay on SKOV3, in the assay on Tov-21-G and in the assay with Tov112D. Also, the Potency result in the assay on OV90 is “inactive”.

Turning to `O=C(O)CNC(=O)c1ccccc1I`, the result in the assay on MCC-13, with MKL-1, in the assay with MKL-2, in the assay on NIH3T3, in the assay with UISO and with WaGa was inactive. The result in the assay with C33A, in the assay with CASKI, in the assay on Es-2, with HeLa, in the assay with Hek293T and in the assay on JEG-3 was inactive. Further, the outcome in the assay on PA-1, in the assay with Tov-21-G and with Tov112D was inactive. In the assay on OV90, the Potency entry is “inactive”.

Turning to `CCN1CC(CCN2CCOCC2)C(c2ccccc2)(c2ccccc2)C1=O` (stereo not given), the call in the assay on MCC-13, in the assay on MCC-26, with MKL-1, in the assay with MKL-2, in the assay with UISO and in the assay with WaGa was inactive. The compound was classed as inactive in the assay with C33A, with CASKI, in the assay on Es-2, in the assay with HeLa, with Hek293T and in the assay on JEG-3. The call in the assay on PA-1, in the assay on Tov-21-G and in the assay on Tov112D was inactive. Moreover, the Potency entry in the assay with OV90 was “inactive”.

In the case of `CC(N)CCCC(C)(C)O` (stereo not given), the compound was called inactive in the assay with MCC-13, with MKL-1, in the assay on MKL-2, with NIH3T3, with UISO and with WaGa. Also, the compound was called inactive in the assay with C33A, in the assay on CAOV3, in the assay on CASKI, in the assay with Es-2, in the assay with HeLa and in the assay with Hek293T. Besides, the result in the assay with JEG-3, with PA-1, with SKOV3, in the assay on Tov-21-G and with Tov112D was inactive. Besides, the Potency result in the assay with OV90 is “inactive”.

Turning to `Nc1ncnc(Nc2ccccc2)n1`, the outcome with MCC-13, in the assay on MKL-1, in the assay with MKL-2, in the assay with NIH3T3, with UISO and in the assay on WaGa was inactive. Moreover, the call in the assay with C33A, in the assay on CAOV3, with CASKI, in the assay with Es-2, with HeLa and in the assay with Hek293T was inactive. Besides, the compound was called inactive with JEG-3, in the assay with PA-1, in the assay with SKOV3, in the assay on Tov-21-G and with Tov112D.

For the compound `O=C(O)c1ccc(OCCCOc2ccc(C(=O)O)cc2)cc1`, the compound was called inactive in the assay on MCC-13, in the assay on MKL-1, in the assay on MKL-2, in the assay on UISO, with WaGa and in the assay on C33A. In addition, the compound was classed as inactive in the assay with CAOV3, in the assay with CASKI, in the assay with Es-2, in the assay with HeLa, in the assay on Hek293T and in the assay with JEG-3. Moreover, the compound was classed as inactive in the assay with PA-1, with SKOV3, with Tov-21-G and with Tov112D. Besides, the Potency result in the assay with OV90 is “inactive”.

Consider `CC1(C)[C@@H](OC(=O)CCC(=O)O)CC[C@]2(C)[C@H]3C(=O)C=C4[C@@H]5C[C@@](C)(C(=O)O)CC[C@]5(C)CC[C@@]4(C)[C@]3(C)CC[C@@H]12`, for which the result in the assay on MCC-13, with MKL-1, in the assay with MKL-2, in the assay with NIH3T3, in the assay on UISO and in the assay on WaGa was inactive. Moreover, the call in the assay with C33A, in the assay on CAOV3, with CASKI, in the assay on Es-2, in the assay on HeLa and in the assay with Hek293T was inactive. Further, the compound was called inactive in the assay with JEG-3, with PA-1, in the assay on SKOV3, with Tov-21-G and with Tov112D. Also, the Potency result in the assay on OV90 is “inactive”.

Turning to `Cn1cc(C(=O)[C@@H]2CCc3nc[nH]c3C2)c2ccccc21`, the call in the assay with MCC-13, with MKL-1, in the assay with MKL-2, in the assay with UISO, with WaGa and in the assay with C33A was inactive. Moreover, the compound was classed as inactive in the assay with CAOV3, in the assay with CASKI, in the assay with Es-2, in the assay on HeLa, in the assay with Hek293T and in the assay with JEG-3. Also, the compound was classed as inactive in the assay on PA-1, in the assay on SKOV3, with Tov-21-G and in the assay with Tov112D. Moreover, the Potency entry with OV90 was “inactive”.

With `CCCCCCCC(=O)OCC(O)CO` (stereo not given), the call in the assay with MCC-13, with MKL-1, with MKL-2, in the assay on UISO, in the assay with WaGa and in the assay on C33A was inactive. For the same compound, the call in the assay on CAOV3, with CASKI, in the assay on Es-2, with HeLa, with Hek293T and in the assay on JEG-3 was inactive. The compound was called inactive in the assay on PA-1, in the assay with SKOV3, with Tov-21-G and in the assay on Tov112D. For the same compound, the Potency in the assay with OV90 is 3.55 µM (active).

As for `CC1CCN(CCCC(=O)c2ccc(F)cc2)CC1`, the compound was called inactive in the assay with MCC-13, in the assay with MKL-1, in the assay with MKL-2, with UISO, in the assay on WaGa and in the assay on C33A. Moreover, the compound was classed as inactive in the assay on CAOV3, in the assay with CASKI, in the assay with Es-2, in the assay with HeLa, with Hek293T and with JEG-3. In addition, the call in the assay with PA-1, with SKOV3, in the assay on Tov-21-G and in the assay with Tov112D was inactive. Moreover, the Potency entry in the assay on OV90 is “inactive”.

Turning to `O=C1c2ccccc2C(=O)C1c1ccc(Br)cc1`, the compound was classed as inactive in the assay with MCC-13, in the assay on MKL-1, in the assay on MKL-2, in the assay on UISO, in the assay on WaGa and in the assay on C33A. The compound was classed as inactive in the assay with CAOV3, with CASKI, in the assay with Es-2, with HeLa, in the assay on Hek293T and in the assay on JEG-3. The compound was classed as inactive in the assay on PA-1, in the assay on SKOV3, in the assay with Tov-21-G and with Tov112D. In addition, the Potency result with OV90 was “inactive”.

For `CCOC(=O)c1cccnc1`, the result in the assay on MCC-13, in the assay on MKL-1, in the assay on MKL-2, with UISO, with WaGa and with C33A was inactive. Further, the call in the assay on CAOV3, in the assay with CASKI, in the assay with Es-2, in the assay on HeLa, in the assay with Hek293T and with JEG-3 was inactive. Besides, the compound was classed as inactive with PA-1, in the assay with SKOV3, in the assay with Tov-21-G and with Tov112D. Also, in the assay with OV90, the Potency entry was “inactive”.
